Experimental data taken from PMC5540273 (PLoS ONE, 2017).

Legend:
Details in all cases: concentration: 1 μM,replicates: in singlicate; n = 1
FYN = system: FYN
GAK = system: GAK
GCN2(Kin.Dom.2,S808G) = system: T1, GCN2(Kin.Dom.2,S808G)
T1 construct: gene EIF2AK4

GRK1 = system: GRK1
GRK2 = system: T2, GRK2
T2 construct: gene ADRBK1

GRK3 = system: T3, GRK3
T3 construct: gene ADRBK2

GRK4 = system: GRK4
GRK7 = system: GRK7
GSK3A = system: GSK3A
GSK3B = system: GSK3B
HASPIN = system: T4, HASPIN
T4 construct: gene GSG2

HCK = system: HCK
HIPK1 = system: HIPK1
HIPK2 = system: HIPK2
HIPK3 = system: HIPK3
HIPK4 = system: HIPK4
HPK1 = system: HPK1
HUNK = system: HUNK
ICK = system: ICK
IGF1R = system: IGF1R
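Note: KINOMEscan kinase panel screen.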

Row | SMILES | %Inh (FYN) [%] | %Inh (GAK) [%] | %Inh (GCN2(Kin.Dom.2,S808G)) [%] | %Inh (GRK1) [%] | %Inh (GRK2) [%] | %Inh (GRK3) [%] | %Inh (GRK4) [%] | %Inh (GRK7) [%] | %Inh (GSK3A) [%] | %Inh (GSK3B) [%] | %Inh (HASPIN) [%] | %Inh (HCK) [%] | %Inh (HIPK1) [%] | %Inh (HIPK2) [%] | %Inh (HIPK3) [%] | %Inh (HIPK4) [%] | %Inh (HPK1) [%] | %Inh (HUNK) [%] | %Inh (ICK) [%] | %Inh (IGF1R) [%]
1 | CCOC(=O)N1CCC(n2cnc(-c3ccc(F)cc3)c2-c2ccnc(N)n2)CC1 [SB-219952] | 0 | 59 | 44 | 0 | 8 | 0 | 32 | 20 | 0 | 37 | 0 | 0 | 37 | 17 | 15 | 0 | 5 | 0 | 70 | 0
2 | O=c1[nH]cc(-c2ccc(O)cc2)c2sc(-c3ccncc3)cc12 [GSK1033723] | 21 | 16 | 6 | 0 | 0 | 0 | 0 | 0 | 63 | 22 | 88 | 0 | 67 | 72 | 90.1 | 22 | 44 | 0 | 0 | 0
3 | C[C@@H](Oc1cc(-n2cnc3cc(-c4cnn(C)c4)ccc32)sc1C(N)=O)c1ccccc1Cl [GSK580432] | 47 | 95.3 | 99.2 | 4 | 38 | 0 | 85 | 0 | 0 | 0 | 0 | 64 | 20 | 0 | 4 | 1 | 91.3 | 0 | 0 | 0
4 | Cc1ccc(Nc2ccnc(Nc3ccc4c(c3)CS(=O)(=O)C4)n2)cc1O.Cl [GW579362] | 97.9 | 87 | 98.4 | 2 | 0 | 22 | 82 | 0 | 63 | 23 | 0 | 90 | 26 | 0 | 28 | 44 | 62 | 8 | 28 | 56
5 | CS(=O)c1ccc(-c2coc3ccc(-c4n[nH]c(=O)o4)cc23)cc1 (stereo not shown) | 0 | 0 | 21 | 6 | 0 | 30 | 19 | 15 | 93.3 | 15 | 50 | 0 | 99.6 | 100 | 99.6 | 93.6 | 1 | 11 | 29 | 13
